Source: PubChem BioAssay AID1159580 (chemical genetic matrix, 2015)
Several values for one entry are separate records, joined by “and”; a condition that tells them apart may be missing. Equal entries are not always repeated. Out of some 5,500 compounds screened, about 2,000 (36%) were called active. About 18% were inconclusive and are not listed. No stated cut-off is given here; in the data, active means normalized growth mostly below about 0.91 (no sharp cut-off); inconclusive means no clear call, values can overlap the other calls; inactive means mostly above about 0.92. The list shows a part of the results.

Experiment: chemical genetic growth profiling, strain panel (AID 1159580);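 further: tested at 20 µM; growth read once vehicle control cultures reached saturation at 30 °C; 1 = growth at the plate median or of vehicle wells; lower values mean less growth of the strain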
Details: growth OD

Measured: normalized growth

O=[N+]([O-])/C=C/c1ccsc1
active: S. cerevisiae deletion strains, locus YAL013W, strain DEP1, hits give low values 0.0965 | S. cerevisiae deletion strains, locus YAR019C, strain CDC15, hits give low values 0.0973 | S. cerevisiae deletion strains, locus YBL105C, strain PKC1, hits give low values 0.088 | S. cerevisiae deletion strains, locus YBR135W, strain CKS1, hits give low values 0.0811 | S. cerevisiae deletion strains, locus YBR136W, strain MEC1, hits give low values 0.0958 | S. cerevisiae deletion strains, locus YBR160W, strain CDC28, hits give low values 0.0863 | S. cerevisiae deletion strains, locus YBR229C, strain ROT2, hits give low values 0.0538 | S. cerevisiae deletion strains, locus YCL061C, strain MRC1, hits give low values 0.0534 | S. cerevisiae deletion strains, locus YDL017W, strain CDC7, hits give low values 0.0862 | S. cerevisiae deletion strains, locus YDL028C, strain MPS1, hits give low values 0.108 | S. cerevisiae deletion strains, locus YDL101C, strain DUN1, hits give low values 0.0979 and 0.0659 | S. cerevisiae deletion strains, locus YDL108W, strain KIN28, hits give low values 0.1 | S. cerevisiae deletion strains, locus YDL132W, strain cdc53, hits give low values 0.0899 | S. cerevisiae deletion strains, locus YDL214C, strain PRR2, hits give low values 0.0917 | S. cerevisiae deletion strains, locus YDR052C, strain DBF4, hits give low values 0.0918 | S. cerevisiae deletion strains, locus YDR054C, strain cdc34, hits give low values 0.0966 | S. cerevisiae deletion strains, locus YDR150W, strain NUM1, hits give low values 0.319 | S. cerevisiae deletion strains, locus YDR226W, strain ADK1, hits give low values 0.377 | S. cerevisiae deletion strains, locus YDR477W, strain SNF1, hits give low values 0.0976 | S. cerevisiae deletion strains, locus YEL061C, strain CIN8, hits give low values 0.0749 | S. cerevisiae deletion strains, locus YER123W, strain YCK3, hits give low values 0.0988 | S. cerevisiae deletion strains, locus YER133W, strain GLC7, hits give low values 0.0944 | S. cerevisiae deletion strains, locus YFL009W, strain cdc4, hits give low values 0.09 | S. cerevisiae deletion strains, locus YFL029C, strain CAK1, hits give low values 0.0924 | S. cerevisiae deletion strains, locus YFR003C, strain YPI1, hits give low values 0.126 | S. cerevisiae deletion strains, locus YFR019W, strain FAB1, hits give low values 0.0932 | S. cerevisiae deletion strains, locus YFR028C, strain CDC14, hits give low values 0.0832 | S. cerevisiae deletion strains, locus YGR040W, strain KSS1, hits give low values 0.102 | S. cerevisiae deletion strains, locus YGR052W, strain FMP48, hits give low values 0.105 | S. cerevisiae deletion strains, locus YGR078C, strain PAC10, hits give low values 0.0512 | S. cerevisiae deletion strains, locus YGR092W, strain DBF2, hits give low values 0.101 | S. cerevisiae deletion strains, locus YHR030C, strain SLT2, hits give low values 0.086 and 0.114 | S. cerevisiae deletion strains, locus YHR079C, strain IRE1, hits give low values 0.115 | S. cerevisiae deletion strains, locus YHR082C, strain KSP1, hits give low values 0.122 | S. cerevisiae deletion strains, locus YHR087W, strain rtc3, hits give low values 0.0574 | S. cerevisiae deletion strains, locus YHR205W, strain SCH9, hits give low values 0.014 | S. cerevisiae deletion strains, locus YIL147C, strain SLN1, hits give low values 0.266 | S. cerevisiae deletion strains, locus YJL095W, strain BCK1, hits give low values 0.104 | S. cerevisiae deletion strains, locus YJL128C, strain PBS2, hits give low values 0.0942 | S. cerevisiae deletion strains, locus YJL157C, strain FAR1, hits give low values 0.0861 | S. cerevisiae deletion strains, locus YJL187C, strain SWE1, hits give low values 0.0512 | S. cerevisiae deletion strains, locus YJR016C, strain ILV3, hits give low values 0.0858 | S. cerevisiae deletion strains, locus YJR043C, strain POL32, hits give low values 0.0674 | S. cerevisiae deletion strains, locus YJR066W, strain TOR1 (second series), hits give low values 0.0922 | S. cerevisiae deletion strains, locus YJR066W, strain TOR1, hits give low values 0.121 | S. cerevisiae deletion strains, locus YJR075W, strain HOC1, hits give low values 0.072 | S. cerevisiae deletion strains, locus YKL048C, strain ELM1, hits give low values 0.109 | S. cerevisiae deletion strains, locus YKL067W, strain YNK1, hits give low values 0.0882 | S. cerevisiae deletion strains, locus YKL101W, strain HSL1, hits give low values 0.0953 | S. cerevisiae deletion strains, locus YKL190W, strain CNB1, hits give low values 0.0559 | S. cerevisiae deletion strains, locus YKL193C, strain SDS22, hits give low values 0.0818 | S. cerevisiae deletion strains, locus YKL203C, strain TOR2, hits give low values 0.102 | S. cerevisiae deletion strains, locus YLR039C, strain RIC1, hits give low values 0.0823 | S. cerevisiae deletion strains, locus YLR058C, strain SHM2 (second series), hits give low values 0.0499 | S. cerevisiae deletion strains, locus YLR085C, strain ARP6, hits give low values 0.0726 | S. cerevisiae deletion strains, locus YLR113W, strain HOG1, hits give low values 0.133 | S. cerevisiae deletion strains, locus YLR133W, strain CKI1, hits give low values 0.107 | S. cerevisiae deletion strains, locus YLR262C, strain YPT6, hits give low values 0.074 | S. cerevisiae deletion strains, locus YLR403W, strain SFP1, hits give low values 0.0115 | S. cerevisiae deletion strains, locus YML070W, strain DAK1, hits give low values 0.0892 | S. cerevisiae deletion strains, locus YML094W, strain GIM5, hits give low values 0.0766 | S. cerevisiae deletion strains, locus YMR001C, strain CDC5, hits give low values 0.0846 | S. cerevisiae deletion strains, locus YMR205C, strain PFK2 (second series), hits give low values 0.0874 | S. cerevisiae deletion strains, locus YMR219W, strain ESC1, hits give low values 0.0511 | S. cerevisiae deletion strains, locus YMR263W, strain SAP30, hits give low values 0.0973 | S. cerevisiae deletion strains, locus YMR277W, strain FCP1, hits give low values 0.0872 | S. cerevisiae deletion strains, locus YNL006W, strain LST8, hits give low values 0.0854 | S. cerevisiae deletion strains, locus YNL020C, strain ARK1, hits give low values 0.0962 | S. cerevisiae deletion strains, locus YNL153C, strain GIM3, hits give low values 0.0541 | S. cerevisiae deletion strains, locus YNL161W, strain CBK1, hits give low values 0.0827 | S. cerevisiae deletion strains, locus YNL183C, strain NPR1, hits give low values 0.113 | S. cerevisiae deletion strains, locus YNL207W, strain RIO2, hits give low values 0.0963 | S. cerevisiae deletion strains, locus YNL222W, strain SSU72, hits give low values 0.0831 | S. cerevisiae deletion strains, locus YNL298W, strain CLA4 (second series), hits give low values 0.0744 | S. cerevisiae deletion strains, locus YNL307C, strain MCK1 (second series), hits give low values 0.106 | S. cerevisiae deletion strains, locus YNL322C, strain KRE1, hits give low values 0.238 | S. cerevisiae deletion strains, locus YNR030W, strain Alg12, hits give low values 0.0788 | S. cerevisiae deletion strains, locus YOL078W, strain AVO1, hits give low values 0.0843 | S. cerevisiae deletion strains, locus YOL136C, strain PFK27, hits give low values 0.0965 | S. cerevisiae deletion strains, locus YOR061W, strain CKA2, hits give low values 0.0882 | S. cerevisiae deletion strains, locus YOR119C, strain RIO1, hits give low values 0.112 | S. cerevisiae deletion strains, locus YOR231W, strain MKK1, hits give low values 0.109 | S. cerevisiae deletion strains, locus YOR329C, strain SCD5, hits give low values 0.0876 | S. cerevisiae deletion strains, locus YPL031C, strain PHO85, hits give low values 0.0965 | S. cerevisiae deletion strains, locus YPL055C, strain LGE1, hits give low values 0.254 | S. cerevisiae deletion strains, locus YPL153C, strain RAD53, hits give low values 0.0949 | S. cerevisiae deletion strains, locus YPL204W, strain HRR25, hits give low values 0.0984 | S. cerevisiae deletion strains, locus YPL209C, strain IPL1, hits give low values 0.0842 | S. cerevisiae deletion strains, locus YPL241C, strain CIN2, hits give low values 0.106 | S. cerevisiae deletion strains, locus YPL256C, strain CLN2, hits give low values 0.133 | S. cerevisiae deletion strains, locus YPR025C, strain CCL1, hits give low values 0.0831 | S. cerevisiae deletion strains, locus YPR106W, strain ISR1, hits give low values 0.0863 | S. cerevisiae deletion strains, locus YPR111W, strain DBF20, hits give low values 0.0864 | S. cerevisiae deletion strains, locus YPR135W, strain CTF4, hits give low values 0.212 | S. cerevisiae deletion strains, strain NNK1, hits give low values 0.0961 | S. cerevisiae deletion strains, strain TSCII, hits give low values 0.0894 | S. cerevisiae strains, strain wild type, hits give low values 0.0538
